# CYP2C19 activ: human CYP2C19 activators, primary screen, biochemical, luminescence | 96,000 tested, under 10 active | activation factor at 5 µM | AID 1025, 2008 | recombinant CYP2C19, luciferin-H EGE luminescence; active compounds read high; 0 = fully inhibited enzyme, 1 = untreated enzyme;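 active means activation factor of at least 2 at 5 µM in the primary screen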;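 further: 0 = wells with 2.5 mM tranylcypromine and 1 = vehicle-only wells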
# Target sequence (P33261 whole entry, looked up): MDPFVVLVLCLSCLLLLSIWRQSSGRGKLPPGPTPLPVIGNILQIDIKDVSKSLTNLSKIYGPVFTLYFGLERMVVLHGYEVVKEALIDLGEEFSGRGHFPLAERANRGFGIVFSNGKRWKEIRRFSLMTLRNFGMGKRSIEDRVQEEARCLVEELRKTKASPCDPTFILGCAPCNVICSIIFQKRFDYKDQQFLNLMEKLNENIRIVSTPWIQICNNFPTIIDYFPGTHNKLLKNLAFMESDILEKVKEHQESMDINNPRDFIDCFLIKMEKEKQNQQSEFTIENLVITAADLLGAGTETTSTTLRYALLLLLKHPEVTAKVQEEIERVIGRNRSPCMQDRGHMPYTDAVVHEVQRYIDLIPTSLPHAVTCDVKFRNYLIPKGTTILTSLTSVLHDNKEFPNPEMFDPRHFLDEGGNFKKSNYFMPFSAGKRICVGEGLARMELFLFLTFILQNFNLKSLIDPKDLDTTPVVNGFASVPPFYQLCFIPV
# sEH act: soluble epoxide hydrolase activators, primary screen, biochemical, human sEH. Bifunctional epoxide hydrolase 2 (Homo sapiens), P34913. AID 717, 2007. purified human sEH enzymatic activity, activator screen. actives 0.04% (n = 91,000). activation, % at 2 µM; in the data active means activation above about 37%
# CYP2C9 act: human CYP2C9 activators, primary screen, biochemical, luminescence | AID 1024, 2008 | recombinant CYP2C9, luciferin-H conversion; active compounds read high; factor 1 = untreated enzyme, 0 = blocked | actives 1.4% (n = 96,000) | activation factor at 5 µM;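 active means activation factor of 2 or more for CYP2C9 at a 5 µM dose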;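 further: 0 = sulfaphenazole-blocked wells and 1 = vehicle-only wells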
# sEH inhibitor: soluble epoxide hydrolase inhibitors, primary screen, biochemical, human sEH; recombinant human sEH enzymatic activity assay; inhibition, % at 2 µM; actives 0.34% (n = 91,000); in the data active means inhibition above about 80%
# CYP2C9 inh: blockers of cytochrome P450 2C9 activity – biochemical, luminescence, ADME assay, primary screen; actives 20% (n = 96,000); CYP2C9 Supersomes, luciferin-H conversion; inhibition, % at 5 µM; P11712; AID 777, 2007;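 active means blocking of liver enzyme CYP2C9 beyond about 50% at 5 µM, limit read from the data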
# CYP2C19 inh: blockers of cytochrome P450 2C19 activity – biochemical, luminescence, ADME assay, primary screen; AID 778, 2007; P33261; inhibition, % at 5 µM; CYP2C19 Supersomes, luciferin-H EGE luminescence, 30 min; actives 21% (n = 96,000);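 active means CYP2C19 inhibition above a set limit at 5 µM in the primary screen, cut at about 50% in these data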;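 further: plate controls were negative control wells for no effect and 2.5 mM tranylcypromine positive control for full effect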
# Starred values were filed as active, the others as inactive; / = not tested or not shown. Most compounds without a hit are left out; they make up all but 27% or so of the library.
SMILES,CYP2C19 activ,sEH act,CYP2C9 act,sEH inhibitor,CYP2C9 inh,CYP2C19 inh
Cc1ccccc1C(=O)NC(C)c1ccc2c(c1)CCCC2 (centres undefined),0.8,-9,2.2*,11,-123,18
COc1ccc(OC(=O)c2cn(C)nc2C(F)(F)F)cc1,0.4,6,1,-5,4,61*
O=C(Cn1nnc(-c2ccccc2NC(=O)c2ccco2)n1)Nc1ccccc1,0.7,/,0.1,/,92*,32
O=C(CSc1nnc(-c2ccccc2O)o1)N1CCc2ccccc2C1,0.4,13,0.7,-11,33,63*
COCCn1c(SCc2cccnc2)nnc1-c1ccco1,0.9,-12,0.8,12,16,14
COc1ccc(NC(=O)CSc2nnc(CNC(=O)COc3ccc(Cl)cc3)o2)c(OC)c1,0.6,9,0.9,-5,11,37
CS(=O)(=O)N(CC(=O)N1CCCCCC1)c1cccc(Br)c1,0.2,/,0.6,/,41,77*
COc1ccc2nc(NC(=O)CSc3nc4ccccc4o3)sc2c1,0.4,1,0.7,-1,33,62*
O=C(O)CCSc1nc2ccccc2s1,0.9,1,1,-1,0,7
Cc1noc(C)c1S(=O)(=O)N(CC(=O)Nc1ccc2c(c1)OCO2)c1ccc(C(C)C)cc1,1.2,20,1.2,-16,-18,-22
O=C(C1CC1)N(CCN(Cc1ccccc1)C(=O)C1CC1)Cc1ccccc1,0.5,-3,0.7,2,28,54*
Cc1ccc(C)c2[nH]c(=O)c(CCNC(=O)C(C)C)cc12,1.1,/,1.1,/,-13,-14
COC(=O)c1cc2ccsc2n1CC(=O)Nc1ccc(N(C)C)cc1,0.5,13,0.8,-14,22,53*
COC(=O)c1cc(COC(=O)c2ccc(OC)c(S(=O)(=O)N3CCCC3)c2)oc1C,0,15,0,-15,97*,98*
Cc1ccccc1NC(=O)c1ccc(C)c(S(=O)(=O)Nc2ccccn2)c1,1,4,0.9,-1,8,4
CCN1CCCC1CNC(=O)CN1C(=O)COc2ccc(C)cc21 (centres undefined),1,/,1,/,-2,-1
CCOC(=O)C1=C(c2ccccc2)Nc2ncnn2C1c1ccccn1 (centres undefined),1.1,3,1.3,-2,-29,-8
Cc1ccccc1N/C(=C(/C(Cl)=C(Cl)Cl)[N+](=O)[O-])n1nnc2ccccc21,1,12,0.7,-10,35,1
CC1(C)CC(O)(CCNCc2ccc3c(c2)OCO3)CCO1 (centres undefined),0.9,-8,0.7,10,32,12
COc1cc(OC)cc(C(=O)NCc2n[nH]c(=S)n2-c2ccccc2)c1,0.4,-1,0.8,2,17,64*
O=S(=O)(Nc1ncccc1O)c1ccc(Cl)cc1,0.1,4,0.8,-6,18,86*
Cc1nc(SCC(=O)N2CCN(C(=O)c3ccco3)CC2)c2c(C)c(C)sc2n1,0.5,4,0.3,-4,73*,51*
COc1ccc(C(=O)O)cc1S(=O)(=O)NCCCN1CCCC1=O,1,1,1,1,2,0
COc1ccc(-c2[nH]ncc2-c2cnn(-c3ccccc3)c2)c(O)c1,0.3,3,0.2,-4,82*,69*
COc1ccccc1-n1c(CNC(=O)COc2ccccc2)n[nH]c1=S,0.7,0,1.1,1,-9,33
SMILES,CYP2C19 activ,sEH act,CYP2C9 act,sEH inhibitor,CYP2C9 inh,CYP2C19 inh
Cc1cc(C)nc(NS(=O)(=O)c2ccc(-n3cccc3)cc2)n1,0.7,4,0.9,-3,15,34
COc1ccc(OC)c(S(=O)(=O)n2nnc3ccccc32)c1,0.4,/,1.8,/,-77,59*
CCS(=O)(=O)Nc1ccc(C(=O)OC)cc1,0.4,5,0.3,-6,69*,64*
O=C(CCc1ccccc1)N1CCN(c2ccc(Cl)cc2)CC1,0.5,0,0.6,1,44,50*
CC(C)Sc1nc(N2CCOCC2)c2c(c1C#N)CC(C)(C)SC2,0.3,/,0.1,/,95*,70*
Cc1nn(Cc2nc(-c3cccs3)no2)c(C)c1Br,0.2,-8,0.5,5,46,75*
CCOC(=O)C1CCCN(C(=O)c2ccccc2SCCOC)C1 (centres undefined),0.4,-2,0.3,6,68*,61*
O=C(NCC1CCCO1)C12CN(Cc3ccccc3)CC1C(c1cccc([N+](=O)[O-])c1)=NO2 (centres undefined),0.7,-9,0.8,7,18,33
CCOC(=O)C(NS(=O)(=O)c1ccc(Br)cc1)C(C)C (centres undefined),0.1,8,0.8,-9,16,89*
Cc1c(O)nc(SC2CC(=O)N(c3ccccc3)C2=O)[nH]c1=O (centres undefined),1.1,1,1,2,-2,-10
COc1ccccc1C(=O)N1CCCC1(C#N)c1ccccc1 (centres undefined),0.9,9,0.1,-9,90*,14
O=C(c1ccccc1NS(=O)(=O)c1ccc(Br)s1)N1CCOCC1,0.6,8,1.1,-8,-12,45
Cc1cc(C)n(-c2nc3c(c(=O)n(Cc4ccc(Cl)c(Cl)c4)c(=O)n3C)n2C)n1,/,6,/,-5,/,/
Brc1cccc(OCCOCCn2ccnc2)c1,0,-19,0,20,99*,100*
CC(C)Cn1cnc2c1c(=O)n(CC(=O)Nc1ccc3c(c1)OCO3)c(=O)n2Cc1ccccc1,1,6,1.1,-7,-12,-1
COc1ccccc1C(=O)CSc1n[nH]c(N)n1,0.9,-6,3*,9,-203,8
O=C(O)C1CCCCN1S(=O)(=O)c1ccccc1 (centres undefined),1,0,0.7,1,28,1
COc1cc(NC(=O)C2CCCCC2)c(OC)cc1NC(=O)CN1CCCCC1,0.9,17,0.9,-18,12,6
O=C(CNS(=O)(=O)c1ccccc1)N1CCN(c2ccccc2)CC1,1,0,1.1,3,-9,3
CCCC1=C(C(=O)OCC)C(c2cc(Cl)cc(OC)c2OCc2ccccc2)NC(=O)N1 (centres undefined),0.5,-4,0.4,3,64*,50*
COc1ccccc1-c1cc(C2CC2)nc(N)c1C#N,0.2,-11,1.2,9,-17,80*
CCN(CC)CCN1C(=O)C(=O)/C(=C(/O)c2ccncc2)C1c1ccccc1 (centres undefined),1,15,1,-15,5,0
Cc1ccc2nc(N/N=C\c3ccc([N+](=O)[O-])o3)nc(-c3ccccc3)c2c1,0.3,-5,0.1,8,87*,73*
Cc1cccc(C)c1Nc1nc2ccccc2o1,0.6,/,0.4,/,64*,39

# Assay outcomes from PubChem.
